The full list was thinned out, with hits kept by preference.
MRP resist rev – MRP-mediated drug resistance reversal; differential viability (reversal), % at 10 µM; H69AR cells + 2 uM doxorubicin, CellTiter-Glo, 72 h; actives 0.04% (n = 85,000);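 active means viability drop by adding the cancer drug above about 55%, with treated viability meeting a 40% cutoff, limit read from the data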;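 further: larger differential means the compound sensitizes cells more to doxorubicin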
MRP1 act – activates MRP-1; AID 799; actives 0.61% (n = 140,000); viability increase, % at 10 µM; H69AR cells + doxorubicin, viability rescue, CellTiter-Glo;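 active means viability gain under doxorubicin at or above a set limit, the compound median plus 3 SD, cut at about 4.7% in these data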;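 further: MRP-1 overexpressing cells given doxorubicin 25 µM after compound pretreatment; 18-22 h compound pretreatment then 72 h with doxorubicin before readout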
Large screens that a line does not name were inactive.

C=C1C(=O)[C@@]23[C@H](O)C[C@@H]4C(C)(C)CC[C@H](O)[C@@]4(C)[C@@H]2CC[C@@H]1[C@H]3O	none (no result: MRP resist rev)
Oc1cc(NCc2cccnc2)ccc1-c1nc2ccccc2o1	MRP1 act 5.0
CCCC(=O)NC(=S)Nc1ccccc1C(=O)OC	none (no result: MRP resist rev)
CCC(Sc1nc(-c2ccccc2)c(C#N)c(=O)[nH]1)C(=O)Nc1cc(C)on1 (stereo not drawn)	MRP1 act 10.6
CN(C(=O)COc1ccccc1C(=O)NCCOc1ccccc1)c1ccccc1	none (no result: MRP resist rev)
Cc1ccccc1NC(=S)NC1CC2CCC(C1)N2Cc1ccco1 (stereo not drawn)	none (no result: MRP resist rev)
O=C(Nc1ccn(Cc2c(F)c(F)cc(F)c2F)n1)c1ccc(COc2ccc(Cl)cc2Cl)o1	MRP1 act 13 (no result: MRP resist rev)
O=C(NNC(=O)c1cccs1)c1ccc(Cl)c(Cl)c1	none (no result: MRP resist rev)
COC(=O)c1sc(NC(=O)c2oc3ccccc3c2C)nc1C	none
CCCCc1nnc(NC(=O)CSc2nc(=O)cc(N)n2-c2cccc(C)c2)s1	MRP1 act 6.0
Cc1ccc(OCC(=O)c2ccc3c(c2)CCCC3)cc1C	none (no result: MRP resist rev)
COc1cccc(/C=N/NC(=O)Cn2nc(C)c([N+](=O)[O-])c2C)c1O	MRP1 act 6.6 (no result: MRP resist rev)
O=C1N/C(=N\N=C\c2cccs2)SC1Cc1ccc(Cl)cc1Cl (stereo not drawn)	none (no result: MRP resist rev)
O=S(=O)(NCCn1ccc2ccccc21)c1ccccc1	none
N#Cc1nc(COc2ccc(Cl)cc2)oc1N1CCN(Cc2ccccc2)CC1	MRP1 act 4.8 (no result: MRP resist rev)
Cc1cc(C(=O)Nc2ncn[nH]2)ccc1[N+](=O)[O-]	none (no result: MRP resist rev)
CC(=O)Nc1ccc(S(=O)(=O)NC2(C(F)(F)F)N=C(c3ccccc3)NC2=O)cc1 (stereo not drawn)	none (no result: MRP resist rev)
Nc1c2c(nc3ccn(Cc4ccccc4)c(=O)c13)CCC2	none
Nc1ccccc1S(=O)(=O)NC1=NCCCCC1	none (no result: MRP resist rev)
COc1cc2c(cc1NS(=O)(=O)N1CCCCC1)oc1ccccc12	none
CCc1nnc(NC(=O)C2CCCN2S(=O)(=O)c2ccc(F)cc2)s1 (stereo not drawn)	MRP1 act 5.8
CC(C)CCn1c(=O)c2ccccc2n2c(CN(C)Cc3ccccc3)nnc12	MRP resist rev 61.5
COc1cccc(OCc2nnc(SCC(=O)N3c4ccccc4Sc4ccc(Cl)cc43)o2)c1	none (no result: MRP resist rev)
CCOC(=O)CC(NC(=O)Cc1ccc(F)cc1)c1ccccc1Cl (stereo not drawn)	none (no result: MRP resist rev)
O=C(Nc1cccc(S(=O)(=O)N2CCOCC2)c1)c1c2c(nc3ccccc13)CCC2	none (no result: MRP resist rev)
O=C(c1ccccn1)N1N=C2/C(=C/c3ccccc3)CCCC2C1c1ccccc1 (stereo not drawn)	none (no result: MRP resist rev)
Cc1nn(Cc2ccccc2)c(=O)n1N(C)c1ncc(C(F)(F)F)cc1Cl	none
CCc1ccc2[nH]c(=O)c(CN(Cc3ccco3)S(=O)(=O)c3ccc4c(c3)OCCO4)cc2c1	none
Cc1ccc(S(=O)(=O)Cn2nnnc2C(c2ccc(F)cc2)N2CCC(C(N)=O)CC2)cc1 (stereo not drawn)	none
CC(=O)c1ccc(OCc2ccc(Oc3c(Cl)cccc3[N+](=O)[O-])cc2)cc1	none (no result: MRP resist rev)
Brc1ccccc1Cn1c(-c2cscn2)nc2ccccc21	none
O=C(O)c1ccc(-n2nnnc2SCc2ccccc2)cc1	MRP resist rev 82.6
Cc1ccc(Cn2c(SCC(=O)N/N=C/c3ccc(C)o3)nc3ccccc32)cc1	MRP1 act 4.7 (no result: MRP resist rev)
Cc1ccccc1N1CCN(c2ccc(NC(=O)C3CCCCC3C(=O)O)cc2)CC1 (stereo not drawn)	none (no result: MRP resist rev)
N#CC1=C(N)SC(N)=C(C#N)C1c1cccc(O)c1	MRP1 act 5.1
CCOC(=O)c1c(NC(=O)COc2ncnc3ccccc23)sc(C)c1CC	none (no result: MRP resist rev)
Cc1ccc(/C=C2\SC(=S)N(CCC(=O)NNS(=O)(=O)c3ccc(C)cc3)C2=O)cc1	MRP1 act 5.7 (no result: MRP resist rev)
Oc1ccc(-c2nc3c4c(ncn3n2)-c2ccccc2CC42CCCC2)cc1	none (no result: MRP resist rev)
CN1CCN(c2oc(COc3ccc(-c4ccccc4)cc3)nc2C#N)CC1	none
O=C(c1cccn2c(=O)c3cc(Cl)ccc3nc12)N1CCOCC1	none
CCOc1ccccc1CNC(=O)c1cc2oc3ccccc3c2n1CC	MRP1 act 7.6
CCOC(=O)c1cc[n+](CC(=O)c2ccc(F)cc2)cc1	none (no result: MRP resist rev)
COc1ccc(-c2nc(=S)c3c([nH]2)Oc2ccc(C)cc2C3)cc1O	none (no result: MRP resist rev)
Cc1nc(=O)c(-c2ccccc2)c(C)n1-c1ccccc1C(=O)O	none
COC(=O)/C(=C\c1ccc([N+](=O)[O-])o1)NC(=O)c1ccccc1	none (no result: MRP resist rev)
CC(C)c1ccc(NC(=O)Cn2cccc2C2=NC(c3ccccc3)CO2)cc1 (stereo not drawn)	none (no result: MRP resist rev)
Cn1c(C(=O)NCc2ccccc2)cc2oc3ccccc3c21	MRP1 act 5.2
O=C(Nc1nc(-c2cccs2)c(-c2cccs2)s1)C1(c2ccccc2)CC1	MRP1 act 5.2 (no result: MRP resist rev)
CCOC(=O)C1=C(C)Nc2sc(C(=O)c3ccc(OC)cc3)c(N)c2C1c1ccc(C(=O)OC)cc1 (stereo not drawn)	MRP1 act 7.3 (no result: MRP resist rev)
CC(=O)NN1C(=O)/C(=C\c2ccccc2)SC1=S	none (no result: MRP resist rev)
Cc1cccc(NC(=O)CCC(=O)N/N=C/c2ccncc2)c1	none (no result: MRP resist rev)
O=C(NC(=S)Nc1ccccc1N1CCCC1)c1ccc(-c2cccc([N+](=O)[O-])c2)o1	none
CCOC(=O)c1ccc(NC(=O)c2cc(OC)c(OC)c(OC)c2Br)cc1	none (no result: MRP resist rev)
Cc1cccc(OCc2nnc(SCC(=O)N3c4ccccc4Sc4ccc(Cl)cc43)o2)c1	none (no result: MRP resist rev)
Cc1cc(C(=O)COC(=O)c2ccccc2O)c(C)n1Cc1cccs1	none (no result: MRP resist rev)
CC(C)C[C@@H]1NC(=O)[C@H](C(C)C)NC(=O)c2cc([N+](=O)[O-])cc(I)c2OCC[C@@H](C(N)=O)NC1=O	none (no result: MRP resist rev)
COc1cccc(CNC(=O)c2cc3oc4ccccc4c3n2C)c1OC	none
CCCC(=O)NC(=S)Nc1ccc(C(C)=O)cc1	MRP1 act 11.1 (no result: MRP resist rev)
O=C(COc1ccc(Br)cc1)c1ccc2c(c1)CCCC2	MRP1 act 5.1 (no result: MRP resist rev)
N=C(N)SCc1ccccn1	MRP1 act 6.3 (no result: MRP resist rev)
c1ccc(C(c2ccccc2)N2CCN(c3nc4ccccc4n4cnnc34)CC2)cc1	MRP1 act 6.7
CCCCCn1cnc2c(sc3nc4c(cc32)CSC(C)(C)C4)c1=O	none (no result: MRP resist rev)
Nc1c2c(nc3ccn(-c4ccccc4)c(=O)c13)CCCCC2	MRP1 act 4.9
COc1cccc(/C=N/NC(=O)C(=O)N2CCCC2)c1OC	none (no result: MRP resist rev)
CCOC(=O)CN1N=C(c2ccc(Cl)s2)CSC1=O	none (no result: MRP resist rev)
CCOc1ccccc1NC(=O)c1cnc2n(c1=O)CCS2	none
O=C(COC(=O)c1ccc(Cl)c(S(=O)(=O)N2CCc3ccccc3C2)c1)Nc1ncc(Cl)cc1Cl	none (no result: MRP resist rev)
CCc1ccc(OCC(=O)Nc2ccc(-c3nc4ccccc4o3)c(O)c2)cc1	none
COc1cc(NC(=O)Cn2nc(C(F)(F)F)c(Br)c2C)cc([N+](=O)[O-])c1	none (no result: MRP resist rev)
COc1ccc(Cl)cc1NC(=S)NCc1ccco1	none
O=C(Cn1c(COc2ccc(Cl)cc2)nc2ccccc21)NCC(F)(F)F	MRP1 act 5.6 (no result: MRP resist rev)
C=CCOc1c(CNc2ccc(C(=O)O)cc2)cccc1OC	none (no result: MRP resist rev)
COc1ccc(-n2c(C)nc(=O)c(-c3ccccc3)c2C)cc1	MRP1 act 8.2
COc1cccc(NC(=S)NNC(=O)C(C)n2nc(C)c([N+](=O)[O-])c2C)c1 (stereo not drawn)	none (no result: MRP resist rev)
O=C(CSc1ncn[nH]1)N1N=C2/C(=C/c3ccco3)CCCC2C1c1ccco1 (stereo not drawn)	MRP1 act 8.4
COc1ccc(N2CCN(c3oc(COc4ccccc4)nc3C#N)CC2)cc1	none
CCOC(=O)COc1ccc(/C=C2/SC(=Nc3ccccc3)N(Cc3cccnc3)C2=O)cc1OC	none (no result: MRP resist rev)
c1ccc2c(c1)Nc1nccnc1S2	MRP1 act 5.1 (no result: MRP resist rev)
CC(O)C(NS(=O)(=O)c1ccc(Cl)cc1)C(=O)OCC(=O)N1CCN(c2ccccc2)CC1 (stereo not drawn)	none (no result: MRP resist rev)

Screens from PubChem BioAssay.
